In PubChem BioAssay (NCI) one finds growth data, which are given here for eight molecules.

Some test systems named below: SK-MEL-2 melanoma; EKVX NSCLC; SN12C renal; TK-10 renal; ACHN renal; CAKI-1 renal; CCRF-CEM leukemia; MOLT-4 leukemia; RPMI-8226 leukemia; OVCAR-8 ovarian; OVCAR-5 ovarian; OVCAR-4 ovarian; SK-OV-3 ovarian; OVCAR-3 ovarian; HS 578T breast; NCI/ADR-RES ovarian; UO-31 renal; A498 renal; IGROV1 ovarian; SR leukemia.
What all share (assay): NCI-60 one-dose screen, 48 h (100 = growth as untreated, 0 = no growth, -100 = all killed)
Holding throughout (conditions): 10 µM unless noted

The panel holds about 83,000 compounds, 20% with a hit somewhere; the sample as a whole holds those more often.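 Compound tested at a single concentration for 48 hours in 96-well plates; a percent growth value below 10 was scored as active.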 Values without a mark were called inactive. Active and inactive are the calls of the source.

`Nc1ccn(-c2ccc(Br)cc2)c(=O)n1`: the growth in the assay with SK-MEL-2 melanoma is 87.9%; with EKVX NSCLC, 95.8%; with SN12C renal, 115%; in the assay with TK-10 renal it was 113%; with ACHN renal, 111%; with CAKI-1 renal, 87.2%. For the same molecule, the growth with CCRF-CEM leukemia is -23.5% (active); in the assay on MOLT-4 leukemia it was 107%; in the assay with RPMI-8226 leukemia, 95.9%; with OVCAR-8 ovarian, 117%; in the assay with OVCAR-5 ovarian, 84%; in the assay with OVCAR-4 ovarian, 104%. Further, the growth in the assay on SK-OV-3 ovarian is 162%; in the assay on OVCAR-3 ovarian it was 48%; with HS 578T breast, 122%; in the assay on NCI/ADR-RES ovarian, 89.5%.
On to `COc1ccc(Nc2nc(SC)nc(-c3cccc([N+](=O)[O-])c3)c2C#N)cc1`, for which the growth is 94.9% in the assay with SK-MEL-2 melanoma; 70.5% with EKVX NSCLC; 64.5% in the assay on SN12C renal; 17.7% with UO-31 renal; 84% in the assay with TK-10 renal; 63% in the assay with CAKI-1 renal. The growth with A498 renal is 57.8%; in the assay with CCRF-CEM leukemia, 114%; in the assay on MOLT-4 leukemia, 99.8%; in the assay with RPMI-8226 leukemia, 98.4%; with OVCAR-8 ovarian, 39.4%; in the assay with OVCAR-5 ovarian, 76.5%. In addition, the growth was 2.52% (active) with OVCAR-4 ovarian; 46.4% in the assay with SK-OV-3 ovarian; 72.3% with IGROV1 ovarian; 74.5% in the assay on OVCAR-3 ovarian; 42.1% in the assay on HS 578T breast; 57.9% with NCI/ADR-RES ovarian.
On to `COc1ccc2c(c1)C(=O)/C(=C/c1ccccn1)CC2`, for which the growth in the assay with SK-MEL-2 melanoma was 81.3%; with EKVX NSCLC, 92.5%; in the assay on UO-31 renal, 90%; with TK-10 renal it was 55.7%; with ACHN renal, 54.1%; in the assay with CAKI-1 renal it was 74.4%. The growth with A498 renal is 120%; in the assay with CCRF-CEM leukemia, -6.73% (active); in the assay on MOLT-4 leukemia it was 21.5%; in the assay with SR leukemia, 7.35% (active); in the assay with RPMI-8226 leukemia it was -10.3% (active); with OVCAR-8 ovarian, 85.4%. Besides, the growth in the assay with OVCAR-5 ovarian is 92.1%; in the assay on OVCAR-4 ovarian, 83.8%; with SK-OV-3 ovarian, 98%; in the assay on IGROV1 ovarian, 85.6%; in the assay on OVCAR-3 ovarian, 62.1%; in the assay with HS 578T breast it was 98.1%. Moreover, the growth in the assay with NCI/ADR-RES ovarian was 88.6%.
In the case of `COc1ccc(-c2cc(-c3ccc(Nc4ccnc5cc(Cl)ccc45)cc3)nc(N3CCOCC3)n2)cc1`, the growth in the assay on SK-MEL-2 melanoma is 90.3%; in the assay on EKVX NSCLC, 90.4%; with SN12C renal it was 49.2%; in the assay with UO-31 renal it was 87.8%; with TK-10 renal, 9.38% (active); with A498 renal it was 86.6%. For the same molecule, the growth was 3.53% (active) in the assay on CCRF-CEM leukemia; 23.9% with MOLT-4 leukemia; -18% (active) with SR leukemia; -1.81% (active) in the assay on RPMI-8226 leukemia; 15.3% with OVCAR-8 ovarian; 135% in the assay with OVCAR-5 ovarian. The growth is -52.1% (active) with OVCAR-4 ovarian; 101% with SK-OV-3 ovarian; 103% with IGROV1 ovarian; 2.68% (active) in the assay with OVCAR-3 ovarian; -11.4% (active) in the assay with HS 578T breast; 20.8% in the assay with NCI/ADR-RES ovarian.
Regarding `COc1nc2c(c(=O)n1C)CN(Cc1ccccc1)C=N2`, the growth in the assay with SK-MEL-2 melanoma was 106%; with EKVX NSCLC it was 111%; in the assay with SN12C renal it was 116%; in the assay with UO-31 renal, 77.3%; with ACHN renal, 106%; in the assay with CAKI-1 renal, 98.1%. The growth in the assay on A498 renal is 131%; with CCRF-CEM leukemia it was 103%; with MOLT-4 leukemia, 105%; in the assay on SR leukemia, 98.7%; with RPMI-8226 leukemia it was 86.6%; in the assay on OVCAR-8 ovarian it was 96.7%. The growth in the assay with OVCAR-5 ovarian was 105%; with OVCAR-4 ovarian, 116%; in the assay with SK-OV-3 ovarian, 87.3%; with IGROV1 ovarian it was 93.7%; in the assay with OVCAR-3 ovarian it was 105%; in the assay with HS 578T breast it was 113%. Besides, in the assay on NCI/ADR-RES ovarian, the growth was 113%.
`NC(=NCCCC1(c2ccccc2)CCCC1)Nc1ccc(Cl)cc1`: the growth in the assay on SK-MEL-2 melanoma is 35.3%; in the assay with EKVX NSCLC it was 78.4%; in the assay on UO-31 renal it was 58.5%; in the assay with TK-10 renal, 71.1%; in the assay on ACHN renal, 34.7%; with CAKI-1 renal, 64.9%. Moreover, the growth with A498 renal is 83.1%; in the assay on CCRF-CEM leukemia, 4.14% (active); with MOLT-4 leukemia, -0.285% (active); with SR leukemia, -39.7% (active); with RPMI-8226 leukemia, -24.2% (active); with OVCAR-8 ovarian it was 60.4%. Moreover, the growth was 59.8% in the assay with OVCAR-5 ovarian; 41.3% in the assay with OVCAR-4 ovarian; 89% in the assay with SK-OV-3 ovarian; 38.9% in the assay with IGROV1 ovarian; 60.8% with OVCAR-3 ovarian; 65.4% with HS 578T breast. Besides, in the assay on NCI/ADR-RES ovarian, the growth was 67.1%.
Regarding `Cc1nn(-c2cc(=O)[nH]c3ccccc23)c(N)c1C#N`, the growth is 103% in the assay with SK-MEL-2 melanoma; 96.3% with EKVX NSCLC; 101% in the assay on SN12C renal; 67.5% with UO-31 renal; 112% in the assay on TK-10 renal; 87.5% in the assay with CAKI-1 renal. Also, the growth with CCRF-CEM leukemia was 102%; in the assay with MOLT-4 leukemia, 106%; with SR leukemia it was 105%; with RPMI-8226 leukemia, 99.9%; in the assay on OVCAR-8 ovarian it was 99.2%; with OVCAR-5 ovarian, 101%. Also, the growth with OVCAR-4 ovarian is 105%; with SK-OV-3 ovarian it was 111%; in the assay with IGROV1 ovarian it was 77.7%; with HS 578T breast, 98.6%; in the assay on NCI/ADR-RES ovarian, 108%.
As to `Cc1cc(N2CCCCCC2)nc(NC2CCCC(Nc3ccnc4cc(Cl)ccc34)C2)n1` (centres undefined), the growth in the assay with SK-MEL-2 melanoma is -82.2% (active); in the assay on EKVX NSCLC it was -27.5% (active); in the assay with SN12C renal, -90.7% (active); in the assay on UO-31 renal, -93.5% (active); with TK-10 renal, -81.2% (active); in the assay on A498 renal it was -74.7% (active). The growth is -29.2% (active) with CCRF-CEM leukemia; -51.8% (active) with MOLT-4 leukemia; -65.8% (active) in the assay with SR leukemia; -57% (active) with RPMI-8226 leukemia; -85.3% (active) with OVCAR-8 ovarian; -24.8% (active) in the assay with OVCAR-5 ovarian. Moreover, the growth with OVCAR-4 ovarian is -63.9% (active); in the assay on SK-OV-3 ovarian, -82.8% (active); in the assay with IGROV1 ovarian it was -47.1% (active); in the assay on OVCAR-3 ovarian, -78.6% (active); in the assay with HS 578T breast, -51.3% (active); in the assay with NCI/ADR-RES ovarian, -72.2% (active).
